Bioassay records as filed in PubChem BioAssay.
CIT2 TOR yeast: modulators of CIT2-GFP expression in yeast, primary screen, S. cerevisiae, GFP fusion, multiplex flow cytometry, MLPCN library | GFP response vs DMSO, % at 10 µM | 320,000 compounds, 0.065% hits | AID 2029, 2009 | S. cerevisiae CIT2-GFP strain, 3 h; 100 means same as DMSO wells;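 active means GFP response relative to DMSO above a set limit, near the screen mean plus 3 SD, cut at about 150% in these data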;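 further: ratio of well median GFP fluorescence to mean of DMSO wells on the plate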
AGP1 TOR yeast: modulators of AGP1-GFP expression in yeast TOR pathway, primary screen, cell-based, multiplex flow cytometry, S. cerevisiae, MLPCN library; 3 h; GFP as percent of DMSO wells; 320,000 compounds, 0.02% hits; GFP response vs DMSO, % at 10 µM;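 active means GFP response relative to DMSO above a set limit, near screen average plus 3 SD, cut at about 150% in these data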;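 further: median GFP channel fluorescence of the gated AGP1 strain per well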
Myeloid diff MLP: induction of myeloid progenitor differentiation, primary screen, cell-based, flow cytometry, MLPCN library | calls only at 10 µM | 360,000 compounds, 1% hits | ER-HoxA9 myeloid progenitors, lysozyme-GFP differentiation;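 active means normalized GFP-positive differentiation at or above the plate's own cutoff, the solvent-only control mean plus 3 SD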;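 further: cells exposed to compound for four days before flow analysis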
LAP4 TOR yeast: modulators of LAP4-GFP expression in yeast, primary screen, S. cerevisiae, multiplex flow cytometry, MLPCN library | 3 h; median GFP as percent of DMSO wells | GFP response vs DMSO, % at 10 µM | 320,000 compounds, 0.34% hits;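 active means GFP response vs DMSO above a set limit, about the screen mean plus 3 SD, cut at about 150% in these data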
MEP2-GFP yeast: modulators of MEP2-GFP levels in yeast, primary screen, S. cerevisiae, multiplex flow cytometry, MLPCN library. S. cerevisiae MEP2-GFP strain, 3 h; 100% = DMSO control level. GFP response vs DMSO, % at 10 µM. 330,000 compounds, 0.51% hits. AID 2016, 2009;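 active means GFP response versus DMSO above a set limit, roughly screen mean plus 3 SD, cut at about 180% in these data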;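 further: median GFP fluorescence of the barcode-gated MEP2-GFP cells per well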
RPL19A-GFP yeast: RPL19A-GFP expression modulators in yeast, primary screen, cell-based, S. cerevisiae, multiplex flow cytometry, MLPCN | S. cerevisiae RPL19A-GFP strain, 3 h; active compounds read low | percent response vs DMSO, % at 10 µM | 330,000 compounds, 0.3% hits;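 active means percent response vs DMSO below 50%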;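 further: median channel GFP fluorescence of the barcoded RPL19A-GFP strain; ratio of sample median GFP to plate DMSO average so 100% = DMSO; lower means less RPL19A-GFP as with rapamycin TOR inhibition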
Myeloid diff: inducers of myeloid progenitor differentiation, confirmation, cell-based, GFP/Mac1 flow cytometry, cherry pick 01. shares compounds with Myeloid diff MLP. ER-HoxA9 myeloid progenitors, GFP/Mac1 double-positive flow. calls only. 2,300 compounds, 2% hits. AID 651706, 2012;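 active means share of green or green-and-red cells above 9 and 9% in run 1 or 4 and 3% in run 2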
GFP autofluor: compound fluorescence in myeloid differentiation counter-screen; shares compounds with Myeloid diff MLP; fluorescence response, % (test concentration not listed); ER-HoxA9 myeloid progenitors, no estrogen, GFP autofluorescence flow cytometry; vehicle wells 0%, positive control 100%; 2,300 compounds, 7.4% hits;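 active means over 5% cells positive for green fluorescent reporter, or over 2% positive for both it and APC stain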;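 further: range taken on the double positive population between DMSO and positive control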
Numbers without * were called inactive; i = inactive; nt = no result shown; + = active, no number. Compounds with a hit are over-represented: about 1.8% of the library has one in this group of screens.

SMILES	CIT2 TOR yeast	AGP1 TOR yeast	Myeloid diff MLP	LAP4 TOR yeast	MEP2-GFP yeast	RPL19A-GFP yeast	Myeloid diff	GFP autofluor
COc1ccccc1NC(=S)NC1CCC(CC2CCC(NC(=S)Nc3ccccc3OC)CC2)CC1 (stereo unspecified)	99.2	97.1	+	89.6	103.8	103.8	i	0.4
CNCC[C@H](Oc1cccc2ccccc12)c1cccs1	97.6	96.4	i	103.8	100.4	98.7	i	0.0
CCNc1nc(SCC(N)=O)nc2sc3c(c12)CCN(C)C3	nt	nt	i	nt	nt	nt	i	0.0
Cc1cn([C@H]2C[C@H](O)[C@@H](CNCc3ccc(C#CCCO)cc3)O2)c(=O)[nH]c1=O	nt	nt	i	nt	nt	nt	nt	nt
COc1ccc(/C=C2/SC(=S)N(CCC(=O)N3CCN(C)CC3)C2=O)cc1	100.0	103.2	i	106.7	107.8	106.6	nt	nt
Cc1cccc(-c2nnc(-c3cccc(NC(=O)Cc4cccs4)c3)o2)c1	89.5	92.7	i	106.8	94.7	96.0	i	0.5
Nc1nc(Nc2ccccc2)n[nH]1	101.7	106.7	i	101.8	105.8	104.4	nt	nt
O=C(Nc1ccc2nc(C3CC3)n(Cc3ccc(F)cc3)c(=O)c2c1)c1ccco1	89.6	96.6	+	117.3	106.9	94.8	i	0.0
CC1CC(C)CN(C(=O)COC(=O)c2cccc(S(=O)(=O)N(C)c3ccccc3)c2)C1 (stereo unspecified)	nt	nt	i	nt	nt	nt	nt	nt
O=C(CCn1c(=O)sc2ccccc21)NC1=NCCS1	92.3	89.6	i	90.8	92.6	91.7	i	0.0
CC(C)Oc1ccc(F)cc1-c1cc(C(=O)Nc2ccc(C(C)(C)C)cc2)[nH]n1	nt	nt	i	nt	nt	nt	nt	nt
Nc1ccc2c(c1)Cc1cc(N)c(Cl)cc1-2	nt	nt	i	nt	nt	nt	nt	nt
CCN(C(=O)CSc1nc2ccccc2n1C)C1CCS(=O)(=O)C1 (stereo unspecified)	102.6	99.3	i	98.3	97.6	96.6	nt	nt
O=C(Nc1cccc2ccccc12)C1CCN(C(=O)Cc2ccccc2)CC1	97.2	92.8	nt	89.0	93.1	91.8	i	0.0
Oc1ccccc1-c1cc(-c2ccco2)[nH]n1	nt	82.3	i	115.8	88.2	98.0	nt	nt
Cc1nc2cc(Oc3nc(NCCN(C)C)nc4ccsc34)ccc2s1	nt	nt	+	nt	nt	nt	i	0.5
COc1ccccc1-c1nc(=S)c(C(C)=O)c(C)[nH]1	89.6	89.7	i	96.8	96.7	96.8	nt	nt
CC1CCN(C2=NC(=O)/C(=C/c3ccccc3F)S2)CC1	90.8	85.6	i	94.9	98.5	100.0	nt	nt
Cc1ccccc1N(CC(=O)NCCSCc1ccco1)S(C)(=O)=O	97.3	104.7	+	99.9	104.7	101.8	i	0.6
CCc1ccc2c(c1)cc(CN(C(=S)Nc1ccccc1C)C1CC1)c1nnnn12	94.4	105.9	i	93.0	104.3	100.4	i	0.0
O=C1c2cccc3cccc(c23)C(=O)N1CCN1CCN(CC(O)COCc2ccc(Cl)cc2)CC1 (stereo unspecified)	nt	nt	i	nt	nt	nt	nt	nt
O=C(O)c1ccc(-c2ccc(O)c(F)c2)cc1	104.4	101.4	i	99.4	95.7	98.0	i	0.4
